# Laboratory results reported in PubChem BioAssay (NCI).
# This is part of a sample that, as a whole, favours compounds with a hit. Of some 83,000 tested, about 20% had one in any assay.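 The endpoint reported here, percent growth, reads 100 for growth as untreated, 0 for no net growth and -100 for all cells dead.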 Unmarked numbers belong to inactive results. Calls of active or inactive are those of the source. Rule for the calls: active = growth percent below 10; inactive = the rest.
# Tests used:
# Experiment in all cases: NCI-60 one-dose screen, 48 h (100 = growth as untreated, 0 = no growth, -100 = all killed)
# Conditions in all cases: 10 µM unless noted
# SR leukemia = system: SR leukemia
# RPMI-8226 leukemia = system: RPMI-8226 leukemia
# OVCAR-8 ovarian = system: OVCAR-8 ovarian
# OVCAR-5 ovarian = system: OVCAR-5 ovarian
# OVCAR-4 ovarian = system: OVCAR-4 ovarian
# SK-OV-3 ovarian = system: SK-OV-3 ovarian
# IGROV1 ovarian = system: IGROV1 ovarian
# OVCAR-3 ovarian = system: OVCAR-3 ovarian
# HS 578T breast = system: HS 578T breast
# NCI/ADR-RES ovarian = system: NCI/ADR-RES ovarian
# T-47D breast = system: T-47D breast
# BT-549 breast = system: BT-549 breast
# MDA-MB-435 melanoma = system: MDA-MB-435 melanoma
# SW-620 colon = system: SW-620 colon
# MCF7 breast = system: MCF7 breast
# HCT-116 colon = system: HCT-116 colon
# KM12 colon = system: KM12 colon
Compound,growth (SR leukemia),growth (RPMI-8226 leukemia),growth (OVCAR-8 ovarian),growth (OVCAR-5 ovarian),growth (OVCAR-4 ovarian),growth (SK-OV-3 ovarian),growth (IGROV1 ovarian),growth (OVCAR-3 ovarian),growth (HS 578T breast),growth (NCI/ADR-RES ovarian),growth (T-47D breast),growth (BT-549 breast),growth (MDA-MB-435 melanoma),growth (SW-620 colon),growth (MCF7 breast),growth (HCT-116 colon),growth (KM12 colon)
COc1cc(-c2nc(C(=O)NCC(=O)NO)nn2-c2ccc(Cl)cc2)cc(OC)c1OC,84.8%,105%,98.5%,93.3%,105%,93.3%,112%,103%,85.6%,106%,88.2%,105%,100%,97.1%,92.2%,101%,95.9%
CCC#CC[C@H](O)C/C=C1/C(=O)C=C[C@@H]1C/C=C\CCCC(=O)OC,-8.41% (active),-13.6% (active),7.14% (active),32.4%,29.1%,35.5%,14%,12.5%,52.6%,14.4%,5.68% (active),-0.591% (active),1.89% (active),-12.5% (active),15.1%,-49.7% (active),-49% (active)
Cc1cc(C)nc(SC2=C(Nc3ccc(O)cc3)C(=O)N(Cc3ccccc3)C2=O)n1,73.6% [40 µM],38.8% [40 µM],111% [40 µM],120% [40 µM],85.6% [40 µM],94.3% [40 µM],81.4% [40 µM],80.9% [40 µM],-13.2% [40 µM] (active),69% [40 µM],45% [40 µM],63.9% [40 µM],80.1% [40 µM],113% [40 µM],77.1% [40 µM],95.4% [40 µM],103% [40 µM]
Cc1cc(C)nc(SC2=C(Nc3cccc(Cl)c3C)C(=O)N(Cc3ccccc3)C2=O)n1,31.8% [30 µM],12.5% [30 µM],64.2% [30 µM],81.8% [30 µM],49% [30 µM],91.6% [30 µM],73% [30 µM],64.6% [30 µM],60.7% [30 µM],52.1% [30 µM],37.1% [30 µM],48.1% [30 µM],42.1% [30 µM],65.4% [30 µM],30.7% [30 µM],44.1% [30 µM],53.2% [30 µM]
Cc1cc(C)nc(SC2=C(Nc3cc(Cl)ccc3O)C(=O)N(Cc3ccccc3)C2=O)n1,54% [30 µM],36.5% [30 µM],76.4% [30 µM],123% [30 µM],71.2% [30 µM],103% [30 µM],83.8% [30 µM],88.3% [30 µM],82.7% [30 µM],74.6% [30 µM],60.8% [30 µM],85.2% [30 µM],71.6% [30 µM],91.8% [30 µM],46.4% [30 µM],83% [30 µM],-23.1% [30 µM] (active)
CCOc1ccc(-n2nc(C(=O)Nc3cc(OC)c(OC)c(OC)c3)nc2-c2cc(OC)c(OC)c(OC)c2)cc1,40.7%,55.7%,74%,102%,68.1%,99.7%,90.8%,86.9%,65.6%,85.8%,51.4%,91.4%,79.6%,95.5%,83.2%,75.8%,81.8%
COc1ccc2c(c1)C(=O)/C(=C/c1ccccn1)CC2,7.35% (active),-10.3% (active),85.4%,92.1%,83.8%,98%,85.6%,62.1%,98.1%,88.6%,54.2%,96.4%,57.4%,57.5%,15.1%,26.3%,-10% (active)
CC(C)(CCCN=C(N)Nc1ccc(Cl)cc1)c1ccc(F)cc1,-13.6% (active),11%,87.3%,75.8%,54.4%,94.7%,55.2%,71.2%,83.2%,73.8%,53.9%,82.6%,63%,43.4%,52.9%,28.6%,57.5%
O=C1/C(=C/c2ccc(OCCCOc3ccc(Cl)cc3)cc2)N=C2SCCCN12,67.5%,45.6%,65.9%,102%,49.2%,105%,97.8%,71.3%,107%,67.4%,50.5%,72.1%,93.2%,102%,69.5%,45.8%,70.8%
COc1ccccc1Nc1nc(-c2cc3cccc(C(F)(F)F)c3oc2=O)cs1,10.2%,16.8%,9.28% (active),67%,37.1%,31.3%,22.9%,-21.7% (active),31.4%,15%,68.9%,41.9%,-44.8% (active),24%,15.7%,2.41% (active),3.87% (active)
Cc1ccc(O)c(N2C(=NCc3ccco3)NS(=O)(=O)c3cnccc32)c1,71.3%,65.7%,64.5%,92.4%,107%,117%,94.2%,96.9%,113%,95.2%,110%,101%,91.8%,111%,101%,99%,112%
C=C1C(=O)O[C@H]2[C@H]1CC/C(COC(=O)NCCc1ccc(OC)c(OC)c1)=C\CC[C@@]1(C)O[C@@H]21,11.2%,28.8%,51%,82.8%,49.9%,99.3%,55.9%,25.8%,91.1%,103%,33.2%,64.3%,58.3%,18.9%,34.8%,5.66% (active),84.4%
CCOc1nc(-c2ccccc2)cc2c(O)c(C(=O)N/N=C/c3ccc(O)cc3O)[nH]c(=O)c12,27%,38%,14.5%,43.6%,39.3%,41.6%,15.6%,30.9%,82.9%,-40.1% (active),34.3%,58.9%,48.3%,44.6%,46.3%,18.6%,42.3%
CC/C=C\C/C=C\C[C@H]1C/C=C2/C(=O)C=C[C@@H]2C/C=C\CCC(=O)O1,0.464% (active),-14.6% (active),7.21% (active),44.6%,26.7%,40.9%,13.1%,2.66% (active),43.6%,17.9%,23.4%,-3.33% (active),0.314% (active),8.89% (active),26.1%,-48.7% (active),-27.8% (active)
COc1cc2c(cc1O)CC[C@@H]1[C@@H]2CC[C@]2(C)[C@@H](OCCCN(C)C)CC[C@@H]12,-36.2% (active),-32.9% (active),-34.2% (active),2.83% (active),-15% (active),-59.1% (active),-35.2% (active),-55.5% (active),-38.2% (active),-23.4% (active),-48.9% (active),-54.4% (active),-61.8% (active),-43.1% (active),-68.9% (active),-71% (active),-48.5% (active)
Fc1ccc2[nH]cc(SSc3c[nH]c4ccc(F)cc34)c2c1,-29.4% (active),-14% (active),40.5%,46.8%,46.6%,95.2%,77.8%,50.5%,-29.2% (active),17.4%,27.5%,39.6%,46.2%,91.2%,32.2%,25.3%,24.3%
O=c1c2c3c(sc2nc(N/N=C/c2cn(-c4ccccc4)nc2-c2ccc(Cl)cc2)n1Cc1ccccc1)CCCC3,59.3%,119%,98.2%,121%,109%,102%,92.4%,106%,94.2%,108%,105%,92.1%,93.4%,107%,104%,90.3%,103%
